These results are taken from article PMC5540273 (PLoS ONE, 2017).

Values joined by “and” are separate entries in the source; they are usually repeats but may differ in a detail not shown here. Identical values can stand only once. Like-named read-outs stand apart in the source and are kept apart here.

One experiment relates to BMPR1A. The conditions noted are these: n = 1.
The next experiment concerns BMPR1B. Conditions: concentration: 1 μM, replicates: in singlicate; n = 1.
A further experiment deals with BMPR2. The conditions noted are these: n = 1.
The next experiment has as its system BMX. Conditions: n = 1.
In a further experiment the test system is BRAF. The conditions noted are these: n = 1.
Another experiment concerns T1, BRK.
T1 construct: gene PTK6
Conditions: n = 1.

The test system of the next experiment is BRSK1. Conditions: n = 1.
A further experiment has as its system BRSK2. The conditions noted are these: n = 1.
For the next experiment, the system named is BTK. The conditions noted are these: concentration: 1 μM, replicates: in singlicate; n = 1.
Another experiment deals with BUB1. Conditions: n = 1.
A further experiment deals with CAMK1B. The conditions noted are these: n = 1.
The test system of the next experiment is CAMK1D. The conditions noted are these: n = 1.
For a further experiment, the system named is CAMK1G. The conditions noted are these: n = 1.
For a further experiment, the system named is CAMK1. Conditions: n = 1.
The next experiment deals with CAMK2A. Conditions: concentration: 1 μM, replicates: in singlicate; n = 1.
The next experiment relates to CAMK2B. The conditions noted are these: concentration: 1 μM, replicates: in singlicate; n = 1.
For a further experiment, the system named is CAMK2D. Conditions: n = 1.
The next experiment has as its system CAMK2G. Conditions: n = 1.
The subject of another experiment is CAMK4. The conditions noted are these: concentration: 1 μM, replicates: in singlicate; n = 1.
For another experiment, the system named is CAMKK1. The conditions noted are these: concentration: 1 μM, replicates: in singlicate; n = 1.
Setting [1] is: concentration: 1 μM, replicates: in singlicate.
Where [2] appears, read: concentration: 1 μM,replicates: in singlicate, 1 µM.
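Further: KINOMEscan kinase panel screen.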

Consider `Cc1ccccc1-n1cnc2c(N)ncnc21` [SKF-97510], for which the “%Inh” value in the experiment with BMPR1A (setting [1]) is reported as 0%; with BMPR1B, 0%; in the experiment on BMPR2 (setting [1]), 0%; in the experiment on BMX (setting [1]), 12%; in the experiment with BRAF (setting [1]), 0%; in the experiment with BRK (setting [1]), 5%. Further, the “%Inh” value is 0% in the experiment with BRSK1 (setting [1]); 0% in the experiment with BRSK2 (setting [1]); 0% with BTK; 0% in the experiment with BUB1 (setting [1]); 0% in the experiment with CAMK1B (setting [1]); 5% with CAMK1D (setting [1]). In addition, the “%Inh” value in the experiment with CAMK1G (setting [1]) amounted to 0%; in the experiment on CAMK1 (setting [1]) it was 0%; in the experiment with CAMK2A, 24%; with CAMK2B it was 14%; with CAMK2D (setting [1]), 4%; in the experiment on CAMK2G (setting [1]), 4%. Besides, the “%Inh” value in the experiment on CAMK4 was determined as 0%; with CAMKK1 it was 1%.

For the compound `Fc1cc(Cl)ccc1Nc1ccnc2cc(I)ccc12` [GW551191], the “%Inh” value in the experiment with BMPR1A (setting [1]) came to 0%; in the experiment with BMPR1B, 0%; in the experiment on BMPR2 (setting [1]), 8%; with BMX (setting [1]), 0%; in the experiment on BRAF (setting [1]), 12%; with BRK (setting [1]) it was 19%. The “%Inh” value in the experiment with BRSK1 (setting [1]) is listed as 2%; with BRSK2 (setting [1]), 0%; in the experiment on BTK it was 0%; in the experiment with BUB1 (setting [1]) it was 54%; with CAMK1B (setting [1]) it was 5%; in the experiment with CAMK1D (setting [1]) it was 0%. Besides, the “%Inh” value in the experiment on CAMK1G (setting [1]) worked out at 0%; with CAMK1 (setting [1]), 0%; with CAMK2A, 0%; in the experiment with CAMK2B, 0%; with CAMK2D (setting [1]), 1%; in the experiment with CAMK2G (setting [1]) it was 14%. Moreover, the “%Inh” value in the experiment with CAMK4 and in the experiment with CAMKK1 was 0% throughout.

Take `CSc1nn2c(=O)cc(N3CCOCC3)nc2n1Cc1cccc(C(F)(F)F)c1C` [GSK2363608]: the “%Inh” value in the experiment with BMPR1A (setting [2]) is 17% and 0%; in the experiment with BMPR1B it was 0%; in the experiment on BMPR2 (setting [2]) it was 22% and 0%; with BMX (setting [2]), 8% and 0%; with BRAF (setting [2]), 0% and 5%; in the experiment on BRK (setting [2]) it was 0% and 10%. Further, the “%Inh” value is 7% and 4% in the experiment on BRSK1 (setting [2]); 4% and 0% in the experiment on BRSK2 (setting [2]); 0% with BTK; 13% and 0% in the experiment on BUB1 (setting [2]); 31% and 0% with CAMK1B (setting [2]); 9% and 19% with CAMK1D (setting [2]). Besides, the “%Inh” value is 0% and 11% with CAMK1G (setting [2]); 1% and 13% with CAMK1 (setting [2]); 0% with CAMK2A; 0% with CAMK2B; 2% and 19% with CAMK2D (setting [2]); 0% and 15% with CAMK2G (setting [2]). The “%Inh” value in the experiment with CAMK4 and with CAMKK1 was 0% in each case.

On to `Cl.O=C(Nc1cccc(-c2nn3ncccc3c2-c2ccnc(Nc3cccnc3)n2)c1)c1c(F)cccc1F` [GSK312879], for which the “%Inh” value in the experiment with BMPR1A (setting [1]) stood at 0%; in the experiment with BMPR1B, 0%; in the experiment with BMPR2 (setting [1]), 0%; with BMX (setting [1]) it was 24%; in the experiment with BRAF (setting [1]) it was 91.6%; in the experiment with BRK (setting [1]) it was 21%. Also, the “%Inh” value in the experiment on BRSK1 (setting [1]) is given as 8%; with BRSK2 (setting [1]) it was 0%; with BTK, 0%; in the experiment on BUB1 (setting [1]) it was 7%; in the experiment with CAMK1B (setting [1]), 27%; in the experiment with CAMK1D (setting [1]), 3%. Further, the “%Inh” value was 0% in the experiment on CAMK1G (setting [1]); 8% in the experiment on CAMK1 (setting [1]); 0% in the experiment on CAMK2A; 0% in the experiment on CAMK2B; 0% in the experiment with CAMK2D (setting [1]); 13% in the experiment with CAMK2G (setting [1]). The results for the “%Inh” value in the experiment with CAMK4 and in the experiment on CAMKK1 were 0% and 4%, respectively.

Turning to `O=C1NC(=O)C(N2CCc3ccccc32)=C1c1ccccc1Cl` [SB-373598], the “%Inh” value with BMPR1A (setting [1]) is 0%; with BMPR1B it was 8%; in the experiment on BMPR2 (setting [1]) it was 100%; in the experiment on BMX (setting [1]), 29%; with BRAF (setting [1]) it was 1%; in the experiment with BRK (setting [1]) it was 24%. Further, the “%Inh” value in the experiment on BRSK1 (setting [1]) worked out at 12%; in the experiment with BRSK2 (setting [1]), 9%; in the experiment with BTK, 0%; in the experiment with BUB1 (setting [1]) it was 16%; in the experiment on CAMK1B (setting [1]), 41%; in the experiment with CAMK1D (setting [1]), 65%. Besides, the “%Inh” value with CAMK1G (setting [1]) was 0%; in the experiment on CAMK1 (setting [1]), 67%; with CAMK2A, 20%; in the experiment on CAMK2B, 0%; in the experiment with CAMK2D (setting [1]) it was 18%; in the experiment with CAMK2G (setting [1]) it was 22%. Moreover, the “%Inh” value with CAMK4 is listed as 10%; with CAMKK1, 4%.

Regarding `CCn1c(-c2cccnc2O)nc2cnccc21` [SB-736715], the “%Inh” value in the experiment with BMPR1A (setting [1]), with BMPR1B, in the experiment on BMPR2 (setting [1]), with BMX (setting [1]), in the experiment on BRAF (setting [1]) and with BRK (setting [1]) was 0% each time. The “%Inh” value in the experiment with BRSK1 (setting [1]) turned out to be 0%; in the experiment with BRSK2 (setting [1]) it was 0%; in the experiment with BTK, 0%; with BUB1 (setting [1]), 6%; in the experiment on CAMK1B (setting [1]), 30%; in the experiment on CAMK1D (setting [1]), 0%. Besides, the “%Inh” value with CAMK1G (setting [1]), with CAMK1 (setting [1]), in the experiment with CAMK2A, in the experiment on CAMK2B, in the experiment on CAMK2D (setting [1]) and in the experiment on CAMK2G (setting [1]) was 0% throughout. In addition, the results for the “%Inh” value with CAMK4 and in the experiment on CAMKK1 were 0% and 2%, respectively.

`Cc1csc(-c2nc(Nc3ccncc3)c3ccccc3n2)n1` [GW869640]: the “%Inh” value in the experiment on BMPR1A (setting [1]) is given as 6%; in the experiment with BMPR1B, 42%; in the experiment on BMPR2 (setting [1]), 36%; with BMX (setting [1]), 14%; with BRAF (setting [1]) it was 10%; in the experiment with BRK (setting [1]), 8%. Also, the “%Inh” value in the experiment on BRSK1 (setting [1]) is 0%; in the experiment on BRSK2 (setting [1]), 15%; in the experiment on BTK it was 0%; in the experiment on BUB1 (setting [1]), 72%; in the experiment with CAMK1B (setting [1]), 9%; with CAMK1D (setting [1]), 0%. The “%Inh” value was 14% with CAMK1G (setting [1]); 5% in the experiment with CAMK1 (setting [1]); 10% in the experiment on CAMK2A; 2% in the experiment with CAMK2B; 17% with CAMK2D (setting [1]); 25% in the experiment on CAMK2G (setting [1]). In addition, the “%Inh” value in the experiment on CAMK4 is reported as 0%; with CAMKK1, 26%.
